Values joined by “and” are separate entries in the source; they are usually repeats but may differ in a detail not shown here. Equal values may be shown once. Among all 290,000 compounds or so, about 3,000 (1%) were called active. No stated cut-off is given here; in the data, active means inhibition mostly above about 36% (no sharp cut-off); inactive means mostly below about 34%. What follows is part of a selection rich in actives, with near analogues and random picks from the rest. Some structures have more than one record in an assay (separate samples or runs), and their calls can disagree.

The nature of the test: NOD1 signaling inhibitors, primary screen, cell-based, luminescence, uHTS (AID 1578).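 Further: HEK-293T reporter cells stimulated with the NOD1 agonist gamma-tri-DAP.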 The settings on record: NOD1-driven NF-kB luciferase reporter cells, at 4 µM, stronger effect = higher value. A general note: Reporter assays use an easily measured gene product as a stand-in for the process of interest.
On to `O=[N+]([O-])c1ccc(C2[C@H]3C(c4ccccc4)=NC4(CCCC4)N23)cc1` (stereo not given in full), for which the inhibition is -19.9% (inactive).

`CNS(=O)(=O)c1ccc(N=Cc2c(O)n(-c3cccc(C)c3)c(=O)[nH]c2=O)cc1`: the inhibition is -26.7% (inactive).

For the compound `CC(C)C(=O)c1cn(Cc2ccccc2C#N)c2ccccc12`, the inhibition was -11.1% (inactive). To `COc1ccccc1N1CCN(Cc2ccccc2Cl)CC1` belongs -17.2% (inactive). In the case of `O=Cc1cn(Cc2c(F)cccc2Cl)c2ccccc12` it was 66% (active); in that of `O=C(CNC(=O)OCc1ccccc1)NCC(=O)Nc1ccc(Br)cc1C(=O)c1ccccc1`, 22% (inactive). As for `CC(=O)c1c(O)n(-c2cccc(Cl)c2)c(=O)[nH]c1=O` (tested in a mixture with another compound), the inhibition is 1.2% (inactive). In the case of `O=C(NC(Cc1cnc[nH]1)C(=O)O)c1ccccc1` (stereo not given) it was -20.8% (inactive); in that of `C=CCn1c(O)c(C(CC)=Nc2cccc(C(=O)O)c2)c(=O)[nH]c1=O`, 5.1% (inactive); in that of `CN(C)C(=O)Oc1ccc2c(c1)O/C(=C\c1cccc([N+](=O)[O-])c1)C2=O`, -9.1% (inactive). In the case of `CCCCOP(=O)(OCCCC)/C(C#N)=C(/C)O` it was -14.2% (inactive); in that of `O=S(=O)(c1ccc(Cl)cc1)N1CN2CCN(C2)C1`, -10.2% (inactive). To `CCCCCCn1c(=O)c(C(=O)Nc2ccncc2)c(O)c2ccccc21` belongs 63.9% (active); to `CCN(CC)S(=O)(=O)c1ccc(NN=C(C#N)C#N)cc1`, 9.7% (inactive).

As to `Cc1ccccc1NC(=O)CCl`, the inhibition is 18.4% (inactive). To `C=CCn1c(O)c(/C(C)=N/N2CCCCCC2)c(=O)[nH]c1=O` belongs -6.9% (inactive). To `CCOC(=O)CCN=Cc1c(O)n(-c2ccc(Br)cc2)c(=O)[nH]c1=O` belongs -27.1% (inactive); to `Cc1ccc(-c2nc3ccccc3c(=O)n2-c2ccncc2)cc1`, -34.6% (inactive). To `Cc1ccc2c(c1)C1CN(C)CCC1N2C(=S)Nc1cccnc1` (stereo not given) belongs -34% (inactive); to `CCN1C(=O)C(=C/C=C/c2ccco2)C(=O)N(CC)C1=S`, -25.5% (inactive); to `O=C(CSC1c2ccccc2-c2ccccc21)N/N=C/c1ccccc1O`, 80.9% (active).

For `CCCCn1c(O)c(C(C)=NCCCn2ccnc2)c(=O)[nH]c1=O`, the inhibition is -5.8% (inactive).

With `O=c1[nH]c(=O)n(Cc2ccccc2Cl)c(O)c1/C=C1/C=CC=N1`, the inhibition is 47.1% (active). Consider `C/C(=N\N1CCCCCC1)c1c(O)n(C2CCCCC2)c(=O)[nH]c1=O`, for which the inhibition was -7.2% (inactive). As for `CCn1cc(C(=O)NCc2ccccc2)c2ccccc21`, the inhibition is -16.6% (inactive). In the case of `Cc1ccsc1C(=O)C1CCCN(Cc2ccc(O)cc2)C1` (stereo not given) it was -32.6% (inactive); in that of `O=[N+]([O-])c1ccc(N2CCNCC2)cc1Sc1ccccn1`, -12.4% (inactive).

For `CN(C)c1ccc(/C=C/C=C2/C(=O)NC(=O)N(c3ccccc3)C2=O)cc1`, the inhibition is 80.9% (active). To `COc1ccc(CC2(CCc3ccncc3)C(=O)NC(=O)NC2=O)cc1` belongs -26.1% (inactive). To `CCC(C)C12CN3CCN(CC(C)(C3)C1=O)C2` (stereo not given) belongs 4.3% (inactive); to `N#CC(C#N)=NNc1ccc(S(N)(=O)=O)cc1`, -10.8% (inactive); to `CCN(CC)S(=O)(=O)c1ccc(C(=O)NC2CN3CCC2CC3)cc1` (stereo not given), 7.1% (inactive). For `CNCC(C)c1ccccc1` (stereo not given), the inhibition was -8.7% (inactive). To `COc1ccc(N=Cc2c(O)n(C)c(=O)n(C)c2=O)cc1` belongs -13.4% (inactive); to `COc1ccc(-n2nc(C(=O)NCC(=O)N3CCC4(CC3)OCCO4)c3ccccc3c2=O)cc1`, -47.4% (inactive); to `Cc1cc(C=C2C(=O)NC(=S)NC2=O)c(C)n1C1CCCC1`, 24.9% (inactive). To `Cc1cc(C)n(-c2ccc(NN=C(C#N)C#N)cc2)n1` belongs 41.2% (active). In the case of `Cc1cc(N2CCCCC2)ccc1C=C1C(=O)N(C)C(=S)N(C)C1=O` it was -10.1% (inactive); in that of `O=P(O)(O)C#Cc1ccccc1`, -12.9% (inactive). Turning to `c1cncc(C2CCCCN2)c1` (stereo not given), the inhibition is -6.3% (inactive). In the case of `C[C@]12CC[C@H]3C(CCC4(O)CC(O)CC[C@]34C=O)C1=CC[C@H]2c1ccc(=O)oc1` (stereo not given in full) it was 60.3% (active); in that of `CCCCOC(=O)C1=C(N)OC2=C(C(=O)CCC2)[C@]12C(=O)N(C)c1ccccc12`, 2.2% (inactive).

For `O=[N+]([O-])c1ccc(N2CCNCC2)cc1N1CCCCCC1`, the inhibition is -7.5% (inactive).

For the compound `Nc1ccccc1-[n+]1c(-c2ccccc2)cc(-c2ccccc2)cc1-c1ccccc1`, the inhibition is -5.4% (inactive). To `O=C1NC(=O)C(=Cc2ccc3ccccc3c2)C(=O)N1` belongs -4.2% (inactive); to `COC(=O)C[C@]1(C(=O)OC)CN(C#N)N(c2ccc(Cl)cc2)C12c1ccccc1-c1ccccc12`, 91.6% (active). `CCOC(=O)CNC(=S)N1CC2C[C@@H](C1)Cn1c2cccc1=O`: the inhibition is 0.7% (inactive). To `CCc1ccc(N2C(=O)NC(=O)/C(=C\C=C\c3ccco3)C2=O)cc1` belongs 89.4% (active); to `COCCOC(=O)C1=C(N)Oc2c(c(=O)oc3ccccc23)C1c1ccncc1` (stereo not given), -14.2% (inactive). `Cc1ccsc1C(=O)C1CCCN(Cc2cnc(N(C)C)s2)C1` (stereo not given): the inhibition is -26.4% (inactive). In the case of `CCNC(=O)[C@H]1O[C@@H](n2cnc3c(N)ncnc32)[C@H](O)[C@@H]1O` it was -5.6% (inactive). To `CCCCCCCCN=Cc1c(O)[nH]c(=O)[nH]c1=O` belongs -1.5% (inactive). Regarding `Oc1cccc(/C=N/NP(=S)(c2ccccc2)c2ccccc2)c1`, the inhibition was -0.8% (inactive).

In the case of `C[C@@H]1C[C@H]2OC(=O)C3(CO3)[C@H]2[C@H](O)[C@]2(C)C(=O)C3OC3[C@@H]12` (stereo not given in full), the inhibition is 65.6% (active).

As to `C/C1=C\[C@@H](C)C/C=C/[C@H]2[C@@H]3O[C@]3(C)[C@@H](C)[C@H]3[C@H](Cc4c[nH]c5ccccc45)NC(=O)[C@]32C(=O)/C=C/C(=O)[C@@H]1O`, the inhibition is -3.4% (inactive). In the case of `Cc1nn(Cc2ccccc2)c(Cl)c1C(=O)OCC(=O)Nc1cccc2ccccc12` it was -17.7% (inactive); in that of `c1cncc(C2Nc3cccc4cccc(c34)N2)c1`, 54.6% (active) and -3.4% (inactive); in that of `CCCCn1c(=O)c(C(=O)Nc2ccccc2)c(O)c2ccccc21`, 14.3% (inactive). In the case of `Cc1ccc(N2C(=O)CC(=O)NC2=O)cc1` it was -5.6% (inactive); in that of `Cc1cc(C)cc(N2C(=O)NC(=O)/C(=C\C=C\c3ccco3)C2=O)c1`, 67.1% (inactive). For the compound `O=C1NC(=O)N(c2ccccc2)C(=O)/C1=C/c1ccoc1`, the inhibition is -13.5% (inactive). For the compound `Cc1ccc(N2CCN(CCc3ccccc3)CC2)cc1`, the inhibition is 10.7% (inactive). In the case of `O=C(CSC1c2ccccc2-c2ccccc21)N/N=C/c1ccccc1C(=O)O` it was -22.4% (inactive); in that of `CN(C)CC1Oc2ccccc2OC1(O)c1ccccc1` (stereo not given), 56.4% (active); in that of `O=[N+]([O-])c1ccc(-[n+]2c(-c3ccccc3)cc(-c3ccccc3)cc2-c2ccccc2)cc1`, -8.8% (inactive). To `COC(=O)[C@@H]1[C@@H](C(=O)OC)C2(c3ccccc3-c3ccccc32)N(c2ccc(Cl)cc2)N1C#N` belongs -7.2% (inactive); to `C[C@H]1C[C@@H](C)C(=O)[C@@H]([C@H](O)CC2CC(=O)NC(=O)C2)C1`, 88% (active); to `O=c1[nH]c(=S)n(Cc2ccc(F)cc2)c(O)c1C=NCCCn1ccnc1`, -9.5% (inactive). To `Cc1cccc(CN2CCCN(Cc3ccc(Cl)cc3)S2(=O)=O)c1` belongs 2.2% (inactive).

Consider `CC(=O)OC(C)(C)/C=C/C(=O)[C@](C)(O)[C@H]1[C@H](O)C[C@@]2(C)[C@@H]3CC=C4[C@H](C[C@H](O)C(=O)C4(C)C)[C@]3(C)C(=O)C[C@]12C`, for which the inhibition was 92.6% (active).

As to `CCCCCCn1c(=O)c(C(=O)Nc2nc(CC(=O)OCC)cs2)c(O)c2ccccc21`, the inhibition is 58.7% (active). In the case of `Cc1cnn(C2CCN(C)CC2)c1N` it was -8.2% (inactive).

For the compound `CC(C)c1ccc(NC(=O)CCNC(=O)N2C[C@H]3C[C@@H](C2)c2cccc(=O)n2C3)cc1`, the inhibition is -6.2% (inactive).

With `CCOC(=O)c1c(C)n(Cc2ccc3c(c2)OCO3)c2ccc(O)cc12`, the inhibition is -7.9% (inactive). In the case of `CC(=O)Nc1ccc(CC(=O)N2CCN(Cc3ccccc3)CC2)cc1` it was 25.2% (inactive). In the case of `CC(=O)OC(C)(C)/C=C/C(=O)C(C)(O)C1[C@H](O)C[C@@]2(C)C3CC=C4C(CC[C@@H](O)C4(C)C)[C@]3(CO)C(=O)C[C@]12C` (stereo not given in full) it was 12% (inactive). In the case of `CC1=CC2/C=C(\C)CCC(O)C(O)/C=C/C(=O)C23C(=O)NC(CC(C)C)C3C1C` (stereo not given) it was 90.7% (active); in that of `CN(C)CC1CSCCC1(O)c1ccccc1` (stereo not given), -5.3% (inactive); in that of `CN1CCN(c2nc([N+](=O)[O-])nn2C)CC1`, -15.4% (inactive). Take `CCC(=O)c1cn(Cc2ccccc2C#N)c2ccccc12`: the inhibition was 8.5% (inactive). For `O=C1NC(=O)N(Cc2ccccc2)C(=O)/C1=C\C=C\c1ccco1`, the inhibition was 61.5% (active). As for `COC(=O)C1=Nc2ccccc2/C1=C\c1c(O)n(-c2ccc(OC)cc2)c(=O)[nH]c1=O`, the inhibition is 9.9% (inactive).

As for `CCOc1nc(NC(C)C)nc(N2CC3CC(C2)c2cccc(=O)n2C3)n1` (stereo not given), the inhibition was -38.6% (inactive).

Take `Cc1ccsc1C(=O)C1CCCN(Cc2cnc(N3CCOCC3)s2)C1` (stereo not given): the inhibition was 46.6% (active). In the case of `CC(C)n1c(=O)c(C=Nc2ccc(S(N)(=O)=O)cc2)c(O)n(Cc2ccco2)c1=O` it was -37.7% (inactive); in that of `CCOC(=O)Cc1csc(NC(=O)c2c(O)c3ccccc3n(CCC(C)C)c2=O)n1`, -27.7% (inactive). To `Cc1ccc(Cn2nc(C)c(C=O)c2Cl)cc1` belongs -42.4% (inactive); to `COc1cc2c(cc1OC)-c1c3c(cc4c1[C@@H](C2)N(C)CC4)OCO3`, -23.9% (inactive); to `CCc1ccc(CN2CCCC(C(=O)c3sccc3C)C2)o1` (stereo not given), -19% (inactive). In the case of `CCOC(=O)c1ccc(NC(=O)c2c(O)[nH]c(=O)[nH]c2=O)cc1` it was -19% (inactive); in that of `NC1=C([N+](=O)[O-])C(c2ccc3c(c2)OCO3)c2c(c3ccccc3oc2=O)O1` (stereo not given), -6% (inactive); in that of `CC(=O)c1cn(Cc2ccccc2C#N)c2ccccc12`, 78% (active). `CCOc1cc2c(cc1OCC)-n1cccc1C(c1ccc(OC)cc1)NC2` (stereo not given): the inhibition was -5.9% (inactive). With `c1ccc(-c2nc(N3CCOCC3)s[n+]2-c2ccccc2)cc1`, the inhibition was -49.7% (inactive).

As for `CNc1ccc2oc(C[C@H]3O[C@@]4(CC[C@H]3C)O[C@H]([C@H](C)C(=O)c3ccc[nH]3)[C@H](C)C[C@H]4C)nc2c1C(=O)O`, the inhibition is 76.2% (active).

A word on the inhibition: it is the drop in the measured response relative to a control, in per cent.

The values are drawn from PubChem BioAssay AID1578 (Sanford-Burnham Center for Chemical Genomics, 2009).
